The whole screen tested about 5,500 compounds, of which about 2,000 (36%) were called active. Another 18% or so got no clear call; they are omitted. The list shows a part of the results. Values without a mark were called inactive. Cut-off read from the data, not from the text of the source: active = normalized growth mostly below about 0.91 (no sharp cut-off); inconclusive = no clear call, values can overlap the other calls; inactive = mostly above about 0.92.
Test: chemical genetic growth profiling, strain panel (AID 1159580);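 note: tested at 20 µM; growth read once vehicle control cultures reached saturation at 30 °C; 1 = growth at the plate median or of vehicle wells; lower values mean less growth of the strain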
Settings: S. cerevisiae deletion strains, growth OD
[1] = locus YDL101C, strain DUN1, stronger effect = lower value
[2] = locus YHR030C, strain SLT2, stronger effect = lower value

Q: With `COc1nc(N)nc(SC)n1` as the compound, how does the normalized growth (locus YAL013W, strain DEP1, stronger effect = lower value) read?
A: 0.995

Q: What about the normalized growth (locus YBR229C, strain ROT2, stronger effect = lower value) of the same compound?
A: 1

Q: And the normalized growth (locus YCL061C, strain MRC1, stronger effect = lower value)?
A: 0.988

Q: What about the normalized growth [1] of the same compound?
A: 1

Q: What about the normalized growth (locus YDR150W, strain NUM1, stronger effect = lower value) of the same compound?
A: 1

Q: And the normalized growth (locus YEL061C, strain CIN8, stronger effect = lower value)?
A: 0.989

Q: What about the normalized growth (locus YGR078C, strain PAC10, stronger effect = lower value) of the same compound?
A: 1.02

Q: And the normalized growth (locus YGR229C, strain SMI1, stronger effect = lower value)?
A: 0.985

Q: What about the normalized growth [2] of the same compound?
A: 1.05

Q: What about the normalized growth (locus YHR087W, strain rtc3, stronger effect = lower value) of the same compound?
A: 0.992

Q: What about the normalized growth (locus YJR043C, strain POL32, stronger effect = lower value) of the same compound?
A: 0.987

Q: What about the normalized growth (locus YJR075W, strain HOC1, stronger effect = lower value) of the same compound?
A: 0.987

Q: What about the normalized growth (locus YKL190W, strain CNB1, stronger effect = lower value) of the same compound?
A: 0.974

Q: And the normalized growth (locus YLR039C, strain RIC1, stronger effect = lower value)?
A: 0.97

Q: And the normalized growth (locus YLR058C, strain SHM2 (second series), stronger effect = lower value)?
A: 0.989

Q: And the normalized growth (locus YLR085C, strain ARP6, stronger effect = lower value)?
A: 0.984

Q: What about the normalized growth (locus YLR262C, strain YPT6, stronger effect = lower value) of the same compound?
A: 0.974

Q: What about the normalized growth (locus YML094W, strain GIM5, stronger effect = lower value) of the same compound?
A: 1.12

Q: And the normalized growth (locus YMR219W, strain ESC1, stronger effect = lower value)?
A: 0.993

Q: And the normalized growth (locus YMR263W, strain SAP30, stronger effect = lower value)?
A: 0.984

Q: And the normalized growth (locus YNL128W, strain TEP1, stronger effect = lower value)?
A: 0.979

Q: And the normalized growth (locus YNL153C, strain GIM3, stronger effect = lower value)?
A: 1

Q: What about the normalized growth (locus YNL298W, strain CLA4 (second series), stronger effect = lower value) of the same compound?
A: 0.98

Q: What about the normalized growth (locus YNL322C, strain KRE1, stronger effect = lower value) of the same compound?
A: 1

Q: What about the normalized growth (locus YNR030W, strain Alg12, stronger effect = lower value) of the same compound?
A: 1.02

Q: And the normalized growth (locus YOL006C, strain TOP1, stronger effect = lower value)?
A: 0.978

Q: And the normalized growth (locus YPL055C, strain LGE1, stronger effect = lower value)?
A: 1.01

Q: What about the normalized growth (locus YPL241C, strain CIN2, stronger effect = lower value) of the same compound?
A: 1.14

Q: What about the normalized growth (locus YPR135W, strain CTF4, stronger effect = lower value) of the same compound?
A: 1.03

Q: Which normalized growth (locus YAR019C, strain CDC15, stronger effect = lower value) does the source give for `COc1cc(C(=O)Oc2c(Cl)cc(Cl)cc2C=Nc2cccc([N+](=O)[O-])c2)cc(OC)c1OC` here?
A: 0.959

Q: What about the normalized growth (locus YBL105C, strain PKC1, stronger effect = lower value) of the same compound?
A: 0.971

Q: What about the normalized growth (locus YBR135W, strain CKS1, stronger effect = lower value) of the same compound?
A: 0.973

Q: And the normalized growth (locus YBR136W, strain MEC1, stronger effect = lower value)?
A: 0.977

Q: And the normalized growth (locus YBR160W, strain CDC28, stronger effect = lower value)?
A: 0.98

Q: What about the normalized growth (locus YDL017W, strain CDC7, stronger effect = lower value) of the same compound?
A: 0.982

Q: And the normalized growth (locus YDL028C, strain MPS1, stronger effect = lower value)?
A: 0.962

Q: What about the normalized growth [1] of the same compound?
A: 0.985

Q: And the normalized growth (locus YDL108W, strain KIN28, stronger effect = lower value)?
A: 0.971

Q: What about the normalized growth (locus YDL132W, strain cdc53, stronger effect = lower value) of the same compound?
A: 0.962

Q: What about the normalized growth (locus YDL214C, strain PRR2, stronger effect = lower value) of the same compound?
A: 0.607 (active)

Q: What about the normalized growth (locus YDR052C, strain DBF4, stronger effect = lower value) of the same compound?
A: 0.987

Q: What about the normalized growth (locus YDR054C, strain cdc34, stronger effect = lower value) of the same compound?
A: 0.956

Q: What about the normalized growth (locus YDR226W, strain ADK1, stronger effect = lower value) of the same compound?
A: 0.964

Q: What about the normalized growth (locus YDR477W, strain SNF1, stronger effect = lower value) of the same compound?
A: 0.626 (active)

Q: And the normalized growth (locus YER123W, strain YCK3, stronger effect = lower value)?
A: 0.415 (active)

Q: And the normalized growth (locus YER133W, strain GLC7, stronger effect = lower value)?
A: 0.59 (active)

Q: And the normalized growth (locus YFL009W, strain cdc4, stronger effect = lower value)?
A: 0.958

Q: And the normalized growth (locus YFL029C, strain CAK1, stronger effect = lower value)?
A: 0.98

Q: And the normalized growth (locus YFR003C, strain YPI1, stronger effect = lower value)?
A: 0.976

Q: And the normalized growth (locus YFR019W, strain FAB1, stronger effect = lower value)?
A: 0.706 (active)

Q: And the normalized growth (locus YFR028C, strain CDC14, stronger effect = lower value)?
A: 0.965

Q: And the normalized growth (locus YGR040W, strain KSS1, stronger effect = lower value)?
A: 0.648 (active)

Q: And the normalized growth (locus YGR052W, strain FMP48, stronger effect = lower value)?
A: 0.561 (active)

Q: And the normalized growth (locus YGR092W, strain DBF2, stronger effect = lower value)?
A: 0.336 (active)

Q: What about the normalized growth [2] of the same compound?
A: 0.387 (active)

Q: And the normalized growth (locus YHR079C, strain IRE1, stronger effect = lower value)?
A: 0.438 (active)

Q: What about the normalized growth (locus YHR082C, strain KSP1, stronger effect = lower value) of the same compound?
A: 0.569 (active)

Q: And the normalized growth (locus YHR205W, strain SCH9, stronger effect = lower value)?
A: 0.473 (active)

Q: And the normalized growth (locus YIL147C, strain SLN1, stronger effect = lower value)?
A: 0.973

Q: What about the normalized growth (locus YJL095W, strain BCK1, stronger effect = lower value) of the same compound?
A: 0.473 (active)

Q: What about the normalized growth (locus YJL128C, strain PBS2, stronger effect = lower value) of the same compound?
A: 0.921

Q: What about the normalized growth (locus YJL157C, strain FAR1, stronger effect = lower value) of the same compound?
A: 0.629 (active)

Q: And the normalized growth (locus YJR016C, strain ILV3, stronger effect = lower value)?
A: 0.988

Q: And the normalized growth (locus YJR066W, strain TOR1 (second series), stronger effect = lower value)?
A: 0.801

Q: What about the normalized growth (locus YJR066W, strain TOR1, stronger effect = lower value) of the same compound?
A: 0.427 (active)

Q: And the normalized growth (locus YKL048C, strain ELM1, stronger effect = lower value)?
A: 0.776 (active)

Q: And the normalized growth (locus YKL067W, strain YNK1, stronger effect = lower value)?
A: 0.613 (active)

Q: And the normalized growth (locus YKL101W, strain HSL1, stronger effect = lower value)?
A: 0.678 (active)

Q: What about the normalized growth (locus YKL193C, strain SDS22, stronger effect = lower value) of the same compound?
A: 0.979

Q: And the normalized growth (locus YKL203C, strain TOR2, stronger effect = lower value)?
A: 0.738

Q: What about the normalized growth (locus YLR113W, strain HOG1, stronger effect = lower value) of the same compound?
A: 0.577 (active)

Q: What about the normalized growth (locus YLR133W, strain CKI1, stronger effect = lower value) of the same compound?
A: 0.621 (active)

Q: And the normalized growth (locus YLR403W, strain SFP1, stronger effect = lower value)?
A: 0.51 (active)

Q: What about the normalized growth (locus YML070W, strain DAK1, stronger effect = lower value) of the same compound?
A: 0.642 (active)

Q: What about the normalized growth (locus YMR001C, strain CDC5, stronger effect = lower value) of the same compound?
A: 0.981

Q: And the normalized growth (locus YMR205C, strain PFK2 (second series), stronger effect = lower value)?
A: 0.646 (active)

Q: What about the normalized growth (locus YMR277W, strain FCP1, stronger effect = lower value) of the same compound?
A: 0.972

Q: What about the normalized growth (locus YNL006W, strain LST8, stronger effect = lower value) of the same compound?
A: 0.995

Q: What about the normalized growth (locus YNL020C, strain ARK1, stronger effect = lower value) of the same compound?
A: 0.597 (active)

Q: And the normalized growth (locus YNL161W, strain CBK1, stronger effect = lower value)?
A: 0.982

Q: And the normalized growth (locus YNL183C, strain NPR1, stronger effect = lower value)?
A: 0.54 (active)

Q: What about the normalized growth (locus YNL207W, strain RIO2, stronger effect = lower value) of the same compound?
A: 0.966

Q: And the normalized growth (locus YNL222W, strain SSU72, stronger effect = lower value)?
A: 0.98

Q: And the normalized growth (locus YNL307C, strain MCK1 (second series), stronger effect = lower value)?
A: 0.566 (active)

Q: And the normalized growth (locus YOL078W, strain AVO1, stronger effect = lower value)?
A: 0.978

Q: And the normalized growth (locus YOL136C, strain PFK27, stronger effect = lower value)?
A: 0.597 (active)

Q: What about the normalized growth (locus YOR061W, strain CKA2, stronger effect = lower value) of the same compound?
A: 0.576 (active)

Q: And the normalized growth (locus YOR119C, strain RIO1, stronger effect = lower value)?
A: 0.642 (active)

Q: What about the normalized growth (locus YOR231W, strain MKK1, stronger effect = lower value) of the same compound?
A: 0.494 (active)

Q: And the normalized growth (locus YOR329C, strain SCD5, stronger effect = lower value)?
A: 0.985

Q: What about the normalized growth (locus YPL031C, strain PHO85, stronger effect = lower value) of the same compound?
A: 0.6 (active)

Q: What about the normalized growth (locus YPL153C, strain RAD53, stronger effect = lower value) of the same compound?
A: 0.619 (active)

Q: What about the normalized growth (locus YPL204W, strain HRR25, stronger effect = lower value) of the same compound?
A: 0.58 (active)

Q: And the normalized growth (locus YPL209C, strain IPL1, stronger effect = lower value)?
A: 0.978

Q: What about the normalized growth (locus YPL256C, strain CLN2, stronger effect = lower value) of the same compound?
A: 0.481 (active)

Q: What about the normalized growth (locus YPR025C, strain CCL1, stronger effect = lower value) of the same compound?
A: 0.973

Q: What about the normalized growth (locus YPR106W, strain ISR1, stronger effect = lower value) of the same compound?
A: 0.959

Q: What about the normalized growth (locus YPR111W, strain DBF20, stronger effect = lower value) of the same compound?
A: 0.928

Q: What about the normalized growth (strain NNK1, stronger effect = lower value) of the same compound?
A: 0.963

Q: What about the normalized growth (strain TSCII, stronger effect = lower value) of the same compound?
A: 0.982

Source: PubChem BioAssay AID1159580 (chemical genetic matrix, 2015)
